# PubChem BioAssay (EPA / NIEHS)
# Where “and” joins values, the source holds several entries; their conditions need not be identical. Equal entries are not always repeated. Records with an inconclusive call do not appear. Calls of active or inactive are those of the source. Rule for the calls: active = hit-call score of the fitted dose curve at least 0.9, where 1 is the maximum; inconclusive = response in the unintended direction; inactive = score below 0.9.
# What was measured:
# [1] = target: human Protein Tyrosine Phosphatase Non-receptor Type 4 (PTPN4), PTPN4 (gene 5775) (UniProt P29074); experiment: NVS_ENZ_hPTPN4: NovaScreen (NVS) Enzymatic Assay for human Protein Tyrosine Phosphatase Non-receptor Type 4 (PTPN4) (AID 2283208)
# Method in brief: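 Screened in duplicate at 25 uM, with hits then titrated to a top concentration of 50 uM. Recombinant Sf9-derived PTPN4 turnover was read by fluorescence with electrophoretic separation, 1.33 h after compound addition. DMSO served as baseline.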
# [2] = target: human Protein Tyrosine Phosphatase Non-receptor Type 9 (PTPN9), PTPN9 (gene 5780) (UniProt P43378); experiment: NVS_ENZ_hPTPN9: NovaScreen (NVS) Enzymatic Assay for human Protein Tyrosine Phosphatase Non-receptor Type 9 (PTPN9) (AID 2283209)
# Method in brief: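 Sf9-expressed enzyme in a cell-free assay, fluorescence read 1.33 h after dosing with mobility-shift separation of substrate and product. Tested at 25 uM in duplicate, then up to 50 uM; signal loss versus DMSO.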
# [3] = target: human Rho Associated Coiled-coil Containing Protein Kinase 1 (ROCK1), ROCK1 (gene 6093) (UniProt Q13464); experiment: NVS_ENZ_hROCK1: NovaScreen (NVS) Enzymatic Assay for human Rho Associated Coiled-coil Containing Protein Kinase 1 (ROCK1) (AID 2283214)
# Method in brief: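 Compounds first run in duplicate at 25 uM against recombinant human ROCK1, then followed in concentration series. Kinase activity was read 1 h post-dosing by fluorescence with mobility-shift separation, as signal loss relative to DMSO.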
# [4] = target: human Phosphodiesterase 5 (PDE5), PDE5A (gene 8654) (UniProt O76074); experiment: NVS_ENZ_hPDE5: NovaScreen (NVS) Enzymatic Assay for human Phosphodiesterase 5 (PDE5) (AID 2283194)
# Method in brief: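 Screening began in duplicate at 25 uM, with actives taken into concentration-response. Enzyme activity of recombinant PDE5 toward its substrate was measured at 1 h by fluorescence mobility-shift detection, relative to DMSO controls.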
# [5] = target: human Phosphatase and Tensin Homolog (PTEN), PTEN (gene 5728) (UniProt P60484); experiment: NVS_ENZ_hPTEN: NovaScreen (NVS) Enzymatic Assay for human Phosphatase and Tensin Homolog (PTEN) (AID 2283203)
# Method in brief: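 Loss of fluorescent product signal after mobility-shift separation reports PTEN activity, recombinant human enzyme, 1 h after compound addition. Single 25 uM duplicate screen, then concentration-response on actives; DMSO baseline.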
# [6] = target: Tyrosine-protein phosphatase non-receptor type 11 (Homo sapiens) (UniProt Q06124); experiment: NVS_ENZ_hPTPN11: NovaScreen (NVS) Enzymatic Assay for human Protein Tyrosine Phosphatase Non-receptor Type 11 (PTPN11) (AID 2283202)
# Method in brief: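 Compounds first tested in duplicate at 25 uM; those reaching ~30% inhibition rerun in singleton concentration-response, top 50 uM. Phosphatase activity measured after 0.5 h by fluorescence with mobility-shift separation, relative to DMSO.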
# [7] = target: Tyrosine-protein phosphatase non-receptor type 14 (Homo sapiens) (UniProt Q15678); experiment: NVS_ENZ_hPTPN14: NovaScreen (NVS) Enzymatic Assay for human Protein Tyrosine Phosphatase Non-receptor Type 14 (PTPN14) (AID 2283206)
# Method in brief: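 Fluorescent substrate turnover by recombinant human PTPN14 was measured 0.5 h after compound addition, with substrate and product separated by mobility shift. Single-point screening at 25 uM, then concentration-response up to 50 uM for chemicals meeting threshold (e.g., 30% inhibition).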
# [8] = target: human Protein Tyrosine Phosphatase Non-receptor Type 6 (PTPN6), PTPN6 (gene 5777) (UniProt P29350); experiment: NVS_ENZ_hPTPN6: NovaScreen (NVS) Enzymatic Assay for human Protein Tyrosine Phosphatase Non-receptor Type 6 (PTPN6) (AID 2283210)
# Method in brief: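 Recombinant human PTPN6 from SF9 cells, enzyme activity followed by fluorescence after mobility-shift separation of substrate and product at 1.33 h. Chemicals first tested at a single 25 uM in duplicate, then confirmed across concentration series; loss of signal relative to DMSO.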
# [9] = target: human Phosphoinositide 3-kinase alpha (PI3Ka), PIK3CA (gene 5290) (UniProt P42336); experiment: NVS_ENZ_hPI3Ka: NovaScreen (NVS) Enzymatic Assay for human Phosphoinositide 3-kinase alpha (PI3Ka) (AID 2283196)
# Method in brief: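 Duplicate single-point screen (25 uM), then singleton dose-response (max 50 uM) for compounds meeting the threshold. Cell-free kinase reaction, 1 h; fluorescent mobility-shift readout.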
# [10] = target: human Protein Tyrosine Phosphatase Receptor Type F (PTPRF), PTPRF (gene 5792) (UniProt P10586); experiment: NVS_ENZ_hPTPRF: NovaScreen (NVS) Enzymatic Assay for human Protein Tyrosine Phosphatase Receptor Type F (PTPRF) (AID 2283213)
# Method in brief: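 Cell-free fluorescence enzyme assay with recombinant protein and substrate; product separated by electrophoretic mobility shift. Read 1 h after dosing, single 25 uM duplicate screen, then concentration-response up to 50 uM; loss of signal vs DMSO.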
# [11] = target: human Protein Tyrosine Phosphatase Receptor Type B (PTPRB), PTPRB (gene 5787) (UniProt P23467); experiment: NVS_ENZ_hPTPRB: NovaScreen (NVS) Enzymatic Assay for human Protein Tyrosine Phosphatase Receptor Type B (PTPRB) (AID 2283211)
# Method in brief: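 Recombinant human PTPRB with a fluorescent substrate, product separated by electrophoretic mobility shift; read 1 h after dosing. Primary screen in duplicate at 25 uM; actives then retested in concentration series; loss of signal versus DMSO.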
# [12] = target: cAMP-dependent protein kinase catalytic subunit alpha (Homo sapiens) (UniProt P17612); experiment: NVS_ENZ_hPKA: NovaScreen (NVS) Enzymatic Assay for human Protein Kinase A (PKA) (AID 2283192)
# Method in brief: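 Cell-free kinase activity read by fluorescence after mobility-shift separation of substrate and product, 1 h post-dosing. Single-concentration duplicate screen (25 uM) preceded singleton concentration series (top 50 uM); loss of signal versus DMSO.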
# PPP2CA (gene 5515) = PPP2CA (gene 5515) (UniProt P67775); experiment: NVS_ENZ_hPPP2CA: NovaScreen (NVS) Enzymatic Assay for human Protein Phosphatase 2 Aatalytic subunit Alpha (PPP2CA) (AID 2283199)
# Method in brief: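 Cell-free phosphatase activity: fluorescent substrate turnover by recombinant human enzyme, resolved by mobility shift at 1.33 h. Compounds passing the 25 uM duplicate primary screen were rerun in singleton series with a 50 uM top concentration.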
# [13] = target: human Protein Tyrosine Phosphatase Non-receptor Type 2 (PTPN2), PTPN2 (gene 5771) (UniProt P17706); experiment: NVS_ENZ_hPTPN2: NovaScreen (NVS) Enzymatic Assay for human Protein Tyrosine Phosphatase Non-receptor Type 2 (PTPN2) (AID 2283207)
# Method in brief: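 Activity measured as fluorescence after mobility-shift separation of substrate and product, 1 h after compound. Duplicate single-point 25 uM primary testing, concentration series for actives; inhibition scored as signal loss relative to DMSO baseline.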
# [14] = target: human Protein Tyrosine Phosphatase Receptor Type M (PTPRM), PTPRM (gene 5797) (UniProt P28827); experiment: NVS_ENZ_hPTPRM: NovaScreen (NVS) Enzymatic Assay for human Protein Tyrosine Phosphatase Receptor Type M (PTPRM) (AID 2283215)
# Method in brief: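 Read-out is fluorescence after electrophoretic separation of substrate and product, taken 1.33 h post-dosing with recombinant enzyme. Compounds screened at 25 uM in duplicate, then concentration series for actives; activity as signal loss relative to DMSO.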
# [15] = target: Tyrosine-protein phosphatase non-receptor type 13 (Homo sapiens) (UniProt Q12923); experiment: NVS_ENZ_hPTPN13: NovaScreen (NVS) Enzymatic Assay for human Protein Tyrosine Phosphatase Non-receptor Type 13 (PTPN13) (AID 2283205)
# Method in brief: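 Screened first at a single 25 uM in duplicate; compounds passing the threshold (e.g. 30% inhibition) were rerun in concentration series, top 50 uM. Recombinant enzyme, fluorescent substrate, mobility-shift separation, 0.5 h read. Data fitted as inhibition relative to DMSO.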
# [16] = target: Tyrosine-protein phosphatase non-receptor type 12 (Homo sapiens) (UniProt Q05209); experiment: NVS_ENZ_hPTPN12: NovaScreen (NVS) Enzymatic Assay for human Protein Tyrosine Phosphatase Non-receptor Type 12 (PTPN12) (AID 2283204)
# Method in brief: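 Single-concentration duplicates (25 uM) preceded singleton concentration-response up to 50 uM for chemicals passing threshold. Cell-free recombinant PTPN12 activity was read 1.33 h after dosing via fluorescence after mobility-shift separation; loss of signal versus DMSO.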
# [17] = target: human Protein Tyrosine Phosphatase Non-receptor Type 1 (PTPN1), PTPN1 (gene 5770) (UniProt P18031); experiment: NVS_ENZ_hPTPN1: NovaScreen (NVS) Enzymatic Assay for human Protein Tyrosine Phosphatase Non-receptor Type 1 (PTPN1) (AID 2283201)
# Method in brief: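 Chemicals were first tested in duplicate at 25 uM, and those passing threshold went on to singleton concentration series topping at 50 uM. Recombinant enzyme, specific substrate, product separated by mobility shift, fluorescence read at 1.33 h; activity loss relative to DMSO.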
# human Protein Tyrosine Phosphatase Non-receptor Type 4 (PTPN4), PTPN4 (gene 5775), sequence (P29074 whole entry, looked up): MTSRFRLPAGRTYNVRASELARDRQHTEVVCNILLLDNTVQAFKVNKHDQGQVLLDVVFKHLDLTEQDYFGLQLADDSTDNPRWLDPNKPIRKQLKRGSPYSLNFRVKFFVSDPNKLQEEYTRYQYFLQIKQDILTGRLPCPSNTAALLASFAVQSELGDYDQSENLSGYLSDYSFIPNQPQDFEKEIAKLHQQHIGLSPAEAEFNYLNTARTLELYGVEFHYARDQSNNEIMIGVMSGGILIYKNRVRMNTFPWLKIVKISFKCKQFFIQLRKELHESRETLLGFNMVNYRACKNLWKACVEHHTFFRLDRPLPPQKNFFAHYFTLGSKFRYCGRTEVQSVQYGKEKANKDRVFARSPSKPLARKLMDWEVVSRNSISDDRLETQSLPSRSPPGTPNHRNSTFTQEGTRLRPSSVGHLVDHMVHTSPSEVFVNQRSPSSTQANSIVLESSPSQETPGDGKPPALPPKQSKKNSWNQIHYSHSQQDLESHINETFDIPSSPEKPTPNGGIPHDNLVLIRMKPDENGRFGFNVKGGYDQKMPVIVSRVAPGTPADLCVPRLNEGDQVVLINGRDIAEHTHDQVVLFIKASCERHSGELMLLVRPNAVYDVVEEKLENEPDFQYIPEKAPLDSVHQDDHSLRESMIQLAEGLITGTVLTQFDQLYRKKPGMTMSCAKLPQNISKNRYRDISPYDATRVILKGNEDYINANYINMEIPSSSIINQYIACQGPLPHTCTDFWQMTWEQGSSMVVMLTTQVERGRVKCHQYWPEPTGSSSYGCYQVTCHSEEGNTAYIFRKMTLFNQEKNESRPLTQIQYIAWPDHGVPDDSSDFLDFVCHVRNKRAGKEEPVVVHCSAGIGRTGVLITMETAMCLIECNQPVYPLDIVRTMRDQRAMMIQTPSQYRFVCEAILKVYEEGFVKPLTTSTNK
# human Protein Tyrosine Phosphatase Receptor Type M (PTPRM), PTPRM (gene 5797), sequence (P28827 whole entry, looked up): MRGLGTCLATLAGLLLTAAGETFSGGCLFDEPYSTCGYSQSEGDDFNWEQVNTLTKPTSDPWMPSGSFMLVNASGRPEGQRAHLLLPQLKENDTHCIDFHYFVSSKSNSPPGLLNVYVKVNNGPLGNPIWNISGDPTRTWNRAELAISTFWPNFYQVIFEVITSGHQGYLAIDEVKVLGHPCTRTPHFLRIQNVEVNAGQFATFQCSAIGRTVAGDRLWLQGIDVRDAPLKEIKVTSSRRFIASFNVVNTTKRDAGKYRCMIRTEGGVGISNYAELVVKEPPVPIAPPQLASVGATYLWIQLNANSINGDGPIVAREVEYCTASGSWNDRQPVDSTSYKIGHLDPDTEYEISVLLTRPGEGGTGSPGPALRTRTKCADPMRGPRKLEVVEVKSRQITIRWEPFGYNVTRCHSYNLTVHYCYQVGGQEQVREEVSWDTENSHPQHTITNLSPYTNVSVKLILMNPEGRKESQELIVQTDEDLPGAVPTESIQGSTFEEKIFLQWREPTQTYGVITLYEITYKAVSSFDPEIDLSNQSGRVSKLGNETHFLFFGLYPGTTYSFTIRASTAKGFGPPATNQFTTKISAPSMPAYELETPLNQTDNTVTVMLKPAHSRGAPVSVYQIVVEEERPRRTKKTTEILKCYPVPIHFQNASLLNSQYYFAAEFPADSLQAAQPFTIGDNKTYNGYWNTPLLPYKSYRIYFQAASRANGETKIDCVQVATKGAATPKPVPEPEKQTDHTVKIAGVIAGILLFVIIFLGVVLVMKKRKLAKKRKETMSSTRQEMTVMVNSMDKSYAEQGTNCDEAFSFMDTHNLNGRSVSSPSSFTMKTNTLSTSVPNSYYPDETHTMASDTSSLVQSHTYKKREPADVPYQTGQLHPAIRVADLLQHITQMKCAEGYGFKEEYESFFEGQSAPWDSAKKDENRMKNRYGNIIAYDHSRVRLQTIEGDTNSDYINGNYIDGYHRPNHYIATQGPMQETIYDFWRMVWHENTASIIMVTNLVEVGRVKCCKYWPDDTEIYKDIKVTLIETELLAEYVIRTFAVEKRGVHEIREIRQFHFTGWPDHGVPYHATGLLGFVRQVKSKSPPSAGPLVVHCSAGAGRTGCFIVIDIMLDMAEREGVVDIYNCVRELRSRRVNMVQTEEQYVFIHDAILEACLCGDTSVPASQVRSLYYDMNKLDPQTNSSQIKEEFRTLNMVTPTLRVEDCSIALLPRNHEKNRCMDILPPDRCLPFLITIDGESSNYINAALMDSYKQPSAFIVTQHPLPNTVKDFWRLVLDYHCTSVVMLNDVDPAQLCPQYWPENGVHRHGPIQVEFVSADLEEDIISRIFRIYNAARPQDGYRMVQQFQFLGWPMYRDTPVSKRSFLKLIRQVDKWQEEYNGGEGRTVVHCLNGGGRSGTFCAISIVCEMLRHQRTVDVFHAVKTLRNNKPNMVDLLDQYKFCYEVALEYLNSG
# Tyrosine-protein phosphatase non-receptor type 14 (Homo sapiens), sequence (Q15678 whole entry, looked up): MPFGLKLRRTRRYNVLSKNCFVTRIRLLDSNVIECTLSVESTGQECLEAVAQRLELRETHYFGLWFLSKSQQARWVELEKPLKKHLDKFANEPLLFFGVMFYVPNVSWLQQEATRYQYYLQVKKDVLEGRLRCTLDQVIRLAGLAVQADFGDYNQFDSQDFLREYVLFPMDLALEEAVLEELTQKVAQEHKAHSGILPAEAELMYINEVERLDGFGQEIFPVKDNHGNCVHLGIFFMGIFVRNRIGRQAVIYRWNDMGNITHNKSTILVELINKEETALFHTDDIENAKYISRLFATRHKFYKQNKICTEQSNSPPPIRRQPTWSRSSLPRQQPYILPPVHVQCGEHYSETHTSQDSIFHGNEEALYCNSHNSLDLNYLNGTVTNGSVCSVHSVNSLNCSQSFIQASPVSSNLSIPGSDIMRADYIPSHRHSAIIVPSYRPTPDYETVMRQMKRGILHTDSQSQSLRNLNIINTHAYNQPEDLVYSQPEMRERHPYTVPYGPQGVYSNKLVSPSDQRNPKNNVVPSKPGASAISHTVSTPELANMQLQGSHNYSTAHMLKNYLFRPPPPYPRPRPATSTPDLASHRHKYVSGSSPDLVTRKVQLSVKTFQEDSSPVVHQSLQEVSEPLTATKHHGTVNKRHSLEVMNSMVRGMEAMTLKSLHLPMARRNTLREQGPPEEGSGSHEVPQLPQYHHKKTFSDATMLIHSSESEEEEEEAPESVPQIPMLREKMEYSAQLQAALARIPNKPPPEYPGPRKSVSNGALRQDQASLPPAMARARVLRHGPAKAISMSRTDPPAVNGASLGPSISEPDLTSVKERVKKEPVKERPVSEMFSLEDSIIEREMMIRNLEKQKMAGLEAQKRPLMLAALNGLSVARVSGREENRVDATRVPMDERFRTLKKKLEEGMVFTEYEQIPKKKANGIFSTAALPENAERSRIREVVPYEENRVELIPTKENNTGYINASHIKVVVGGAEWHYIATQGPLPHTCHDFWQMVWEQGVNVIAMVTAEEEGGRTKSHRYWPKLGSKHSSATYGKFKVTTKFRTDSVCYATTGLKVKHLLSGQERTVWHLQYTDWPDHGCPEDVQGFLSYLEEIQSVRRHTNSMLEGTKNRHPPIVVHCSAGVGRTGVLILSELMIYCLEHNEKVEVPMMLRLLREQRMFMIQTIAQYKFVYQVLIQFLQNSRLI
# human Protein Tyrosine Phosphatase Non-receptor Type 6 (PTPN6), PTPN6 (gene 5777), sequence (P29350 whole entry, looked up): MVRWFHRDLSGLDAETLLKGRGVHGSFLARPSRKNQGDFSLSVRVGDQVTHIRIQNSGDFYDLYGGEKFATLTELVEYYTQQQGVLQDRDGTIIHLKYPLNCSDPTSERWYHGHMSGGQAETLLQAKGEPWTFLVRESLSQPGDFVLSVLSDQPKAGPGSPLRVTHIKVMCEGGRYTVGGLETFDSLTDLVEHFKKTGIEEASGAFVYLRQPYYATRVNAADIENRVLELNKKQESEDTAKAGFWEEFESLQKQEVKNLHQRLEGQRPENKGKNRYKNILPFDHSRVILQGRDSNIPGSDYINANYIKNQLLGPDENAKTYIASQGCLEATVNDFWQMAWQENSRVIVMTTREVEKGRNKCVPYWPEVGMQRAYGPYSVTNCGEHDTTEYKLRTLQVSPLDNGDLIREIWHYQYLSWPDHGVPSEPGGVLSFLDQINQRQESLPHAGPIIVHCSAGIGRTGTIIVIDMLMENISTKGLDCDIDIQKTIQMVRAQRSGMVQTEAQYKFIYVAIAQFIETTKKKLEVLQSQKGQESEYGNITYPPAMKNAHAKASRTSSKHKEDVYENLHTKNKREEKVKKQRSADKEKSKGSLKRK
# human Protein Tyrosine Phosphatase Non-receptor Type 9 (PTPN9), PTPN9 (gene 5780), sequence (P43378 whole entry, looked up): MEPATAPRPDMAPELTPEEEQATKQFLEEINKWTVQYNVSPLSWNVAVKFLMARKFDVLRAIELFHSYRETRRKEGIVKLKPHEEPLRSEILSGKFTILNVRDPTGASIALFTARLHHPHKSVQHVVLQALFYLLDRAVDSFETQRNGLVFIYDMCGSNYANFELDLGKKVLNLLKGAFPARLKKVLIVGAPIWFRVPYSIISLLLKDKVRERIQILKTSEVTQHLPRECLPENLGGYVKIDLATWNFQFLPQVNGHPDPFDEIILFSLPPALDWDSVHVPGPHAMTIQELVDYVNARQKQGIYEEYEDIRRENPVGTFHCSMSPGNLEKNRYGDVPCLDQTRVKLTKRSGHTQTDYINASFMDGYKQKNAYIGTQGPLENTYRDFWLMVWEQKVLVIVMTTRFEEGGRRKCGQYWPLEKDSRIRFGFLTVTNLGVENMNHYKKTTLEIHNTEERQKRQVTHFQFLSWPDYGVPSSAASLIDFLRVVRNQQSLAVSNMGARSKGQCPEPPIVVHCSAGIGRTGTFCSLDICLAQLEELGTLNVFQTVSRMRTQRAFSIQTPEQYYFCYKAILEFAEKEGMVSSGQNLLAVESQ
# PPP2CA (gene 5515), sequence (P67775 whole entry, looked up): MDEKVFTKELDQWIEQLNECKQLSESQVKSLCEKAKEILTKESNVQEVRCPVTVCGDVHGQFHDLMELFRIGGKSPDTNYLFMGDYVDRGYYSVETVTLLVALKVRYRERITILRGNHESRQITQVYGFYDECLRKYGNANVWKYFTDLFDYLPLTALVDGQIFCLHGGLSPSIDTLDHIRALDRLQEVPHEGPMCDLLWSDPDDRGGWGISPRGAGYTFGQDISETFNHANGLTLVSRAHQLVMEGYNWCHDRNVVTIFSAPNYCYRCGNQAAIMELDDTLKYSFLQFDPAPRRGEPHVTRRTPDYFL
compound,measurement,setting,value
N#Cc1cc(Br)c(O)c(Br)c1,outcome,[1],inactive
same,outcome,[2],inactive
same,outcome,[3],inactive
CON(C)C(=O)Nc1ccc(Cl)c(Cl)c1,AC50,[4],7.19 µM (active) and 9.03 µM (active)
same,outcome,[5],inactive
same,outcome,[3],inactive
CCCCOC(=O)c1ccccc1C(=O)OCCCC,outcome,[6],inactive
same,outcome,[7],inactive
same,outcome,[8],inactive
CN(C)C(=S)SSC(=S)N(C)C,outcome,[9],inactive
same,outcome,[10],inactive
COc1nc(NC(C)C)nc(NC(C)C)n1,outcome,[11],inactive
CCNc1nc(Cl)nc(NC(C)C)n1,AC50,[4],4.96 µM (active) and 8.17 µM (active)
same,outcome,[11],inactive
COc1nc(C)nc(NC(=O)NS(=O)(=O)c2ccccc2Cl)n1,outcome,[12],inactive
same,outcome,PPP2CA (gene 5515),inactive
same,outcome,[13],inactive
same,outcome,[1],inactive
same,outcome,[2],inactive
same,outcome,[11],inactive
same,outcome,[14],inactive
CO/C=C(/C(=O)OC)c1ccccc1Oc1cc(Oc2ccccc2C#N)ncn1,outcome,[9],inactive
same,AC50,[15],0.113 µM (active)
CC1=C(C(=O)Nc2ccccc2)SCCO1,outcome,[9],inactive
CCc1nn(C)c(C(=O)NCc2ccc(C(C)(C)C)cc2)c1Cl,outcome,[1],inactive
same,AC50,[2],16.4 µM (active)
CCOP(=S)(OCC)SCn1c(=O)oc2cc(Cl)ccc21,outcome,[4],inactive
same,outcome,[7],inactive
Cc1c(F)c(F)c(COC(=O)C2C(/C=C(\Cl)C(F)(F)F)C2(C)C)c(F)c1F (stereo not drawn),outcome,[1],inactive
same,outcome,[2],inactive
CNC(=S)S,outcome,[12],inactive
same,outcome,[6],inactive
same,outcome,[16],inactive
same,outcome,[7],inactive
same,outcome,[13],inactive
same,AC50,[2],13.5 µM (active)
same,outcome,[8],inactive
same,outcome,[11],inactive
same,AC50,[10],15.5 µM (active)
same,outcome,[14],inactive
CCCCNC(=O)n1c(NC(=O)OC)nc2ccccc21,outcome,[4],inactive
O=C(Nc1ccccc1)Nc1ccnc(Cl)c1,AC50,[4],10 µM (active)
COP(=S)(OC)Oc1nc(Cl)c(Cl)cc1Cl,outcome,[17],inactive
